Data as given in PubChem BioAssay (NCI).
The panel holds about 83,000 compounds, 20% with a hit somewhere; the sample as a whole holds those more often.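 Negative percent growth values reflect cell death: -40 means 40% of the cells present at the start died, and -100 means all died.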 The source made the active and inactive calls.

The compounds below were run on HCC-2998 colon (assay: NCI-60 one-dose screen, 48 h (100 = growth as untreated, 0 = no growth, -100 = all killed)). Settings: 10 µM.
Protocol: Growth inhibition of the HCC-2998 human tumor cell line is measured as a screen for anti-cancer activity. Cells are grown in 96 well plates and exposed to the test compound for 48 hours. Compounds are tested at a single concentration, which is 10^-5 M for most compounds. The reported endpoint is percent growth (GI% or GIPRCNT), where numbers from 0 - 100% represent growth inhibition, and numbers from -100% - 0 represent cell death. For example, a value of 40 represents 60% growth inhibition. A value of 0 means no net growth occurred over the course of the experiment. A value of -40 indicates 40% of cells at the beginning of the experiment died by the end of the experiment. A value of -100 means all cells are dead at the end of the experiment.
NCI-60 Human Tumor Cell Lines Screen was performed using the standard one-dose NCI protocol, which is described in more detail at https://dtp.cancer.gov/discovery_development/nci-60/default.htm.
Compounds with GIPRCNT values below 10 were considered active. Activity score was based on GIPRCNT using the following formula: […]
Score is 0 for GIPRCNT values of 100 or above, 50 for GIPRCNT values of 0, and 100 for GIPRCNT values of -100.

Structure (SMILES)	growth
O=C(O)c1cc([N+](=O)[O-])ccc1Cl	97% (inactive)
CC(=O)Cc1cc(-c2cc(CC(C)=O)[nH]n2)n[nH]1	112% (inactive)
CCC/C=C(/C(C)=O)C(=O)OCC	7.66% (active)
CCOC(=O)c1cc(/C=C/c2cccc(Cl)c2)on1	97.2% (inactive)
O=C(c1ccc(Cl)cc1)c1ccccc1Cl	92.6% (inactive)
NCCC(=O)c1ccc(Cl)cc1	97.6% (inactive)
CN(C)c1nc2c([nH]1)c(=O)n(C)c(=O)n2C	89.8% (inactive)
CC(=O)OCC1OC(OC2=C(CC=C(C)C)C(=O)c3ccccc3C2=O)C(OC(C)=O)C(OC(C)=O)C1OC(C)=O (stereo not given)	77.9% (inactive)
c1c(-c2cc(C3CC3)[nH]n2)n[nH]c1C1CC1	102% (inactive)
CC1(C)OC(=O)C(c2ccsc2)C(=O)O1	107% (inactive)
O=S(=O)(O)C(Nc1ccccc1)c1ccccc1 (stereo not given)	-12.8% (active)
O/N=C/c1ccc(O)cc1O	105% (inactive)
Oc1ccccc1-c1nnco1	104% (inactive)
CNc1nc(NC)c2cn[nH]c2n1	100% (inactive)
CC(C)NC(=O)OCc1c(COC(=O)NC(C)C)c(-c2ccc(Cl)c(Cl)c2)n2c1SCC2	72.8% (inactive)
CN(C)Cc1cc(C(C)(C)CC(C)(C)C)ccc1O	96.5% (inactive)
CC(=O)Nc1c(C)cc(C)cc1C	104% (inactive)
COc1cc2c3c(n(C)c(=O)c2cc1OC)-c1cc2c(cc1C3=O)OCO2	64.5% (inactive)
COc1cccc(O)c1O	99.8% (inactive)
CO[C@H]1C[C@@H]2CC[C@@H](C)[C@@](O)(O2)C(=O)C(=O)N2CCCC[C@H]2C(=O)O[C@H]([C@H](C)C[C@@H]2CC[C@@H](O)[C@H](OC)C2)CC(=O)[C@H](C)C=C(C)[C@@H](O)[C@@H](OC)C(=O)[C@H](C)C[C@H](C)/C=C/C=C/C=C1C	146% (inactive)

Structure (SMILES)	growth
O=c1cc(-c2ccccc2)[nH]c2c1CCCC2	40% (inactive)
C[N+](C)=c1ccc2nc3c(cc(Nc4ccccc4)c4ccccc43)oc-2c1	75.6% (inactive)
O=C1OC(=O)C2C1C1(Cl)C(Cl)=C(Cl)C2(Cl)C2C(=O)OC(=O)C21 (stereo not given)	108% (inactive)
CC(C(=O)O)(C1CCCCC1)C1(O)CCCCC1 (stereo not given)	96.3% (inactive)
CCN=c1cc2sc3cc(NCC)c(C)cc3nc-2cc1C	30.7% (inactive)
Brc1cnc2ccccc2c1	100% (inactive)
O=C(O)CCCc1ccccc1	107% (inactive)
CCNCCCCNCCCCNCCCCNCCCCNCC	101% (inactive)
COc1cccc(COC(=O)Nc2ccccc2)c1OC	102% (inactive)
CCN1C(=O)/C(=C/C=C/N(C)c2ccccc2)SC1=S	93.6% (inactive)
CCCCCCCO	107% (inactive)
Cc1cccc(CO)c1	112% (inactive)
NC(C(=O)O)c1ccc([N+](=O)[O-])cc1 (stereo not given)	111% (inactive)
CCn1c(=O)n(C)c2c(=O)n(C)c(=O)n(C)c21	87.8% (inactive)
COC(=O)c1ccc(C(C)C)cc1	101% (inactive)
CC(=O)OCC1=CC2OC(=O)C3=COC(OC4OC(CO)C(O)C(O)C4O)C1C32 (stereo not given)	300% (inactive)
Nc1ccccc1C(=O)Nc1ccc(Cl)cc1Cl	103% (inactive)
O=[N+]([O-])c1ccc(Cl)c(S(=O)(=O)O)c1	102% (inactive)
CC(C)(C)n1nc(C2CC2)c(Br)c1NC(=O)c1ccccc1F	106% (inactive)
CCOC(=O)C(C#N)Cc1ccccc1 (stereo not given)	118% (inactive)
